The full ranking holds about 9,900 sequences; the median of “r (bound/input frequency ratio)” is about 0.7, and the highest 2% start at about 6.5. For the sample, the highest values were picked, then their nearest neighbours and some sequences at random.
B1: ENSMUSG00000061578.155|Ksr2 (ssRNA)
RNA: GGGAGUUCUACAGUCCGACGAUCGCUUCGAUAUCCGCAUGCUAUAUGCAUGAUGGGUUACAUGGGUGUGUGUGUGUGUGUAACUGUUUACAAUGGUCUCCCUGCCUCUCACGGGCUGUGUUCCAGGAGAAUGCACAUAGAGAGGUUCUGUGGUCUCUGCUGUCGCCUGGUGCUGAAUCCUGAGUGGUUUCCCCACUGAGGACCCUGUGACCCUGUGACCCUUGGCCCCUCCCUUAUUGUGCACACUCAGCACCCCAUCUUCCAAGCCUUUCUUCAUCCCCCACCUUCUUUUGGGAAGGGGUGGCUCUUGCGGUCGCACUAGUGUGGAAUUCUCGGGUGUCAAGG
B2: ENSMUSG00000090935.767|Synj2bp (ssRNA)
RNA: GGGAGUUCUACAGUCCGACGAUCGCUUCGAUAUCCGCAUGCUAAUUUUAAAAAUCAGUUUACUUUCAUCUUUUCUCUUUAGGCUUUCAAUAAAGACCAGAAGGACUGAUAGACAGCUAGAGAGGAUCGUGUAGGCAUCCAGAUUAGAAUGGAAGAAUCCAUUGAACAAUCUGAGAAAACUAAUCAGGUGUUGUUUUAAUCACAUUAGUUUUAAGUUAGAUACAUGCUCUUUGUAGUAUUUUGGGUUUUAUUGUGCAAAUAAGCAAUUAAAAUAUAUUUAGAAGCCAAGUAUAAUGGUACAUGUCUCUUGCGGUCGCACUAGUGUGGAAUUCUCGGGUGUCAAGG
B3: ENSMUSG00000058297.26|Spock2 (ssRNA)
RNA: GGGAGUUCUACAGUCCGACGAUCGCUUCGAUAUCCGCAUGCUAGGCCAGAAGAGACCUGGACAACAGCAGGCAACUUAGCAAAUGGAUCCGGAAGUCAGUGCGGAGGACCCUGGCUCCAGUGGGGGAGGACUGGGGAGUGUGGCUUGUGUGUAUGUGUGAUAUGAGAUGUGUGUGUAUGAUGUGAGAUGUGAGUGUGUGAUGUGAGAUGUGUGUAUGUGAGAUGUGUGUGUGUGUGUGUGUGUGUGUGAUGUGAGUCACCCAAAGGUCCCUAUGUUAUUGAUUUUCAAAUGCACACUUUCACACUCUUGCGGUCGCACUAGUGUGGAAUUCUCGGGUGUCAAGG
B4: ENSMUSG00000058297.23|Spock2|113:117;121:134;143:154;168:174;183:192;198:223 (ssRNA)
RNA: GGGAGUUCUACAGUCCGACGAUCGCUUCGAUAUCCGCAUGCUACCGACGGCCAGAAAGACAGGCCAGAAGAGACCUGGACAACAGCAGGCAACUUAGCAAAUGGAUCCGGAAGUCAGUGCGGAGGACCCUGGCUCCAGUGGGGGAGGACUGGGGACACACGCUACACACAUACACACAUAUGAGAACACACACAUACAUGUGAGAUGUGACACACACAUGUGAGAACACACAUACUGAGAACACACACACACACACACACACACACAUGUGAGUCACCCAAAGGUCCCUAUGUUAUUGAUUUUCUCUUGCGGUCGCACUAGUGUGGAAUUCUCGGGUGUCAAGG
B5: ENSMUSG00000058297.22|Spock2|119:123;127:140;149:160;174:180;189:198;204:229 (ssRNA)
RNA: GGGAGUUCUACAGUCCGACGAUCGCUUCGAUAUCCGCAUGCUAAGGGUGCCGACGGCCAGAAAGACAGGCCAGAAGAGACCUGGACAACAGCAGGCAACUUAGCAAAUGGAUCCGGAAGUCAGUGCGGAGGACCCUGGCUCCAGUGGGGGAGGACUGGGGACACACGCUACACACAUACACACAUAUGAGAACACACACAUACAUGUGAGAUGUGACACACACAUGUGAGAACACACAUACUGAGAACACACACACACACACACACACACACAUGUGAGUCACCCAAAGGUCCCUAUGUUAUUCUCUUGCGGUCGCACUAGUGUGGAAUUCUCGGGUGUCAAGG
B6: ENSMUSG00000058297.24|Spock2 (ssRNA)
RNA: GGGAGUUCUACAGUCCGACGAUCGCUUCGAUAUCCGCAUGCUAGCCAGAAAGACAGGCCAGAAGAGACCUGGACAACAGCAGGCAACUUAGCAAAUGGAUCCGGAAGUCAGUGCGGAGGACCCUGGCUCCAGUGGGGGAGGACUGGGGAGUGUGGCUUGUGUGUAUGUGUGAUAUGAGAUGUGUGUGUAUGAUGUGAGAUGUGAGUGUGUGAUGUGAGAUGUGUGUAUGUGAGAUGUGUGUGUGUGUGUGUGUGUGUGUGAUGUGAGUCACCCAAAGGUCCCUAUGUUAUUGAUUUUCAAAUGCUCUUGCGGUCGCACUAGUGUGGAAUUCUCGGGUGUCAAGG
B7: ENSMUSG00000058297.23|Spock2 (ssRNA)
RNA: GGGAGUUCUACAGUCCGACGAUCGCUUCGAUAUCCGCAUGCUACCGACGGCCAGAAAGACAGGCCAGAAGAGACCUGGACAACAGCAGGCAACUUAGCAAAUGGAUCCGGAAGUCAGUGCGGAGGACCCUGGCUCCAGUGGGGGAGGACUGGGGAGUGUGGCUUGUGUGUAUGUGUGAUAUGAGAUGUGUGUGUAUGAUGUGAGAUGUGAGUGUGUGAUGUGAGAUGUGUGUAUGUGAGAUGUGUGUGUGUGUGUGUGUGUGUGUGAUGUGAGUCACCCAAAGGUCCCUAUGUUAUUGAUUUUCUCUUGCGGUCGCACUAGUGUGGAAUUCUCGGGUGUCAAGG
B8: ENSMUSG00000058297.26|Spock2|95:99;103:116;125:136;150:156;165:174;180:205 (ssRNA)
RNA: GGGAGUUCUACAGUCCGACGAUCGCUUCGAUAUCCGCAUGCUAGGCCAGAAGAGACCUGGACAACAGCAGGCAACUUAGCAAAUGGAUCCGGAAGUCAGUGCGGAGGACCCUGGCUCCAGUGGGGGAGGACUGGGGACACACGCUACACACAUACACACAUAUGAGAACACACACAUACAUGUGAGAUGUGACACACACAUGUGAGAACACACAUACUGAGAACACACACACACACACACACACACACAUGUGAGUCACCCAAAGGUCCCUAUGUUAUUGAUUUUCAAAUGCACACUUUCACACUCUUGCGGUCGCACUAGUGUGGAAUUCUCGGGUGUCAAGG
B9: ENSMUSG00000058297.25|Spock2 (ssRNA)
RNA: GGGAGUUCUACAGUCCGACGAUCGCUUCGAUAUCCGCAUGCUAAAGACAGGCCAGAAGAGACCUGGACAACAGCAGGCAACUUAGCAAAUGGAUCCGGAAGUCAGUGCGGAGGACCCUGGCUCCAGUGGGGGAGGACUGGGGAGUGUGGCUUGUGUGUAUGUGUGAUAUGAGAUGUGUGUGUAUGAUGUGAGAUGUGAGUGUGUGAUGUGAGAUGUGUGUAUGUGAGAUGUGUGUGUGUGUGUGUGUGUGUGUGAUGUGAGUCACCCAAAGGUCCCUAUGUUAUUGAUUUUCAAAUGCACACUCUCUUGCGGUCGCACUAGUGUGGAAUUCUCGGGUGUCAAGG

What follows are binders tested against TDP-43 (Homo sapiens, UniProt Q13148 1-414) (assay: RNA Bind-n-Seq with designed 260-mer pool; 25 mM Tris-HCl, 150 mM KCl, 3 mM MgCl2, BSA (printed 500 mg/mL), 20 units/mL SUPERase IN; pH not stated; 500 nM RNA pool, 1 h, 4 C; TDP-43 5, 50, 500 nM; high values mean tight binding). Conditions: protein: recombinant; tags: SBP (GST cleaved off with PreScission; pGEX-GST-SBP).
Chain of TDP-43 (Q13148 whole entry): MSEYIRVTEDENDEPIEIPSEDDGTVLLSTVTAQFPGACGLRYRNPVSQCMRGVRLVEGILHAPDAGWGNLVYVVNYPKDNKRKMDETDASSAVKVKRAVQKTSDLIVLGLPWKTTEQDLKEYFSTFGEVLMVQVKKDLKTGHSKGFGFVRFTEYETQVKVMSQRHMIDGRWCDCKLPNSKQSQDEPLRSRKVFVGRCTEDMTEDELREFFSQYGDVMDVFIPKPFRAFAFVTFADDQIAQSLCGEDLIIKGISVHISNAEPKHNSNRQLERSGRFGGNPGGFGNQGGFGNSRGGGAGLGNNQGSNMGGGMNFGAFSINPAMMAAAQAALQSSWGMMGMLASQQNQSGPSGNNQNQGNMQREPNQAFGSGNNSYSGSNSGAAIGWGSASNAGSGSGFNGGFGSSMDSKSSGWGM
Procedure, shortened: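 Streptavidin beads captured recombinant SBP-tagged TDP-43 at 5, 50 or 500 nM, and the beads were incubated for 1 h at 4 °C with 500 nM of an in vitro-transcribed pool of 260-nt 3′ UTR oligos in 25 mM Tris-HCl, 150 mM KCl, 3 mM MgCl2, BSA and SUPERase IN. After washing, bound RNA was eluted with biotin, reverse transcribed, PCR-amplified and sequenced. Binding is reported as R, the mapped-read-normalized abundance of each oligo in the bound sample divided by its abundance in the input. Two independent protein batches served as duplicates.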
With B1 the binding signal was 1.09 R (bound/input frequency ratio). With B2 the binding signal was 0.0267 R (bound/input frequency ratio). With B3 the binding signal was 6.34 R (bound/input frequency ratio). For B4, the binding signal was 4.42 R (bound/input frequency ratio). With B5 the binding signal was 2.11 R (bound/input frequency ratio). With B6 the binding signal was 9.99 R (bound/input frequency ratio). With B7 the binding signal was 6.74 R (bound/input frequency ratio). With B8 the binding signal was 3.09 R (bound/input frequency ratio). With B9 the binding signal was 6.77 R (bound/input frequency ratio).
